OPRM1-OPRD1 inv: inverse agonists of MOR-DOR heterodimerization, primary screen, cell-based, luminescence; 0.21% of 340,000 active; AID 504357, 2011; inhibition, % at 9.3 µM; cell-based MOR-DOR heterodimer luminescence, inverse agonism; in the data active means inhibition above about 22%, passing the limit was not always enough;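 further: 0% = cells with DMSO and 100% = wells without cells with DMSO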
HTR5A inv ag: HTR5A inverse agonists in luminescence cell assay, primary screen, counter-screen for OPRM1-OPRD1 heterodimer inverse agonist project, full-deck HTS | 5-hydroxytryptamine receptor 5A (Homo sapiens), P47898 | HTR5A cell line, inverse agonism | inhibition, % at 9.3 µM | 0.083% of 340,000 active | AID 504634, 2011; in the data active means inhibition mostly above about 23%, no sharp cut-off; inactive means mostly below about 18%;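 further: 0% = cells with DMSO and 100% = no-cell wells with DMSO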
Target sequence (P47898 whole entry, looked up): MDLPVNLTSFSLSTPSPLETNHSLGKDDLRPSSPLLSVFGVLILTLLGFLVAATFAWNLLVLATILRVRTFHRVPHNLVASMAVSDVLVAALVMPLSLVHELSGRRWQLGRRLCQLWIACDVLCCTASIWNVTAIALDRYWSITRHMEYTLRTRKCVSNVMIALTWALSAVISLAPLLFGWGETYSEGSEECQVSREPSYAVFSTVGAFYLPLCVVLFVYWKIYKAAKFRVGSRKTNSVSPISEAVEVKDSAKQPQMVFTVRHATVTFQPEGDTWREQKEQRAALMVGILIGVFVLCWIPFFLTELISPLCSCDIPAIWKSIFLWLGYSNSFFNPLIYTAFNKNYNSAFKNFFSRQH
OPRM1-OPRD1 ag: agonists of OPRM1-OPRD1 heterodimerization, primary screen, cell-based, luminescence; cells; activation, % at 9.3 µM; 0.3% of 340,000 active; in the data active means activation above about 18%;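 further: 0% = vehicle-treated cells and 100% = reference agonist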
MsrA inhibitor: bovine MsrA enzyme inhibitors, primary screen, biochemical, absorbance, HTS; purified bovine MsrA, absorbance read-out; Methionine sulfoxide reductase A (Bos taurus); 0.75% of 360,000 active; AID 651718, 2012; inhibition, % at 15.5 µM; in the data active means inhibition above about 4.5%;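 further: 0% = vehicle wells with enzyme and 100% = reference inhibitor wells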
HTR5A ag: HTR5A agonists in luminescence cell assay, primary screen, counter-screen for OPRM1-OPRD1 heterodimer agonist project, full-deck HTS | 5-hydroxytryptamine receptor 5A (Homo sapiens), P47898 | cell-based | activation, % at 9.3 µM | 0.61% of 340,000 active | AID 504692, 2011; in the data active means activation mostly above about 9.5%, no sharp cut-off; inactive means mostly below about 7.6%;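 further: 0% = cells with vehicle only and 100% = reference agonist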
bovine MsrA act: bovine MsrA enzyme activators, primary screen, biochemical, absorbance, HTS; Methionine sulfoxide reductase A (Bos taurus); purified bovine MsrA, absorbance read-out; activation, % at 10.6 µM; 0.3% of 360,000 active; AID 602163, 2012; in the data active means activation above about 7.5%;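 further: 0% = vehicle and 100% = reference activator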
The depositor's hits bear a star; . = no result given. This is a sample that favours compounds with a hit; in the whole collection about 1.9% have one here.

SMILES	OPRM1-OPRD1 inv	HTR5A inv ag	OPRM1-OPRD1 ag	MsrA inhibitor	HTR5A ag	bovine MsrA act
Cc1ccc(NC(=O)/C=N/OCC(=O)NCc2ccccc2Cl)cc1	9.8	-39.7	-1.8	-0.2	13.9*	-2.3
CC(=O)N1CCN(c2ccc(N3CCN(Cc4ccccc4)[C@@H](C)C3)c(C)c2)[C@@H](C)C1	.	.	.	-1.0	.	.
CCNC(=O)COC(=O)c1cc(C)n(-c2ccccc2)c1C	7.8	10.0	-1.4	-0.5	-0.4	-2.1
COc1ccccc1-n1c(=S)sc2c(=O)n(Cc3ccco3)c(SC)nc21	-7.1	-12.2	1.3	1.2	10.2*	-15.2
O=C(NS(=O)(=O)c1ccccc1[N+](=O)[O-])[C@H]1O[C@@H](n2ccc(=O)[nH]c2=O)[C@H](O)[C@@H]1O	.	.	.	-1.3	.	.
CCc1nn(C(C)C(=O)NCCN2CCN(c3cccc(C)c3C)CC2)c(=O)c2cc3occc3n12 (stereo not given)	-4.3	-27.7	0.7	0.8	1.2	-0.3
COC(=O)C1=C(C)N(C)C(=NCC2CC2)NC1CCc1ccccc1 (stereo not given)	.	.	.	-1.4	.	.
CCC(=O)Nc1ccc(Cl)c(NC(=O)c2cccc(OC)c2)c1	21.3	-11.0	-4.3	-0.8	4.6	-8.5
COc1cc(/C=N/Nc2nc3ccccc3o2)cc(OC)c1O	-8.5	-6.5	2.0	4.6*	2.4	-12.6
C/C(=N/NS(=O)(=O)c1ccc(F)cc1)c1ccncc1	-2.3	-8.1	0.4	-0.3	11.3*	-3.7
COc1cccc(-n2c(=S)sc3c(=O)n(-c4ccccc4OC)c(=S)[nH]c32)c1	-2.0	-24.6	0.4	0.8	8.9*	-2.4
Cc1ccccc1CC(=O)Nc1ccc2c(c1)CCC2	9.3	0.4	-2.0	-0.4	-0.1	-7.7
O=C(CCl)N(c1ccccc1)C1CCCCC1	-177.7	3.6	32.6*	1.5	42.1*	-6.5
CCOC(=O)C1CCCN(c2c(C(=O)c3ccccc3)cnc3ccc(OC)cc23)C1 (stereo not given)	36.2*	30.5*	-7.3	0.7	-11.6	-0.5
CCNC(=O)N(C)[C@H]1C[C@H]2c3[nH]c4c(-c5ccc6c(c5)OCO6)cccc4c3CCN2C(=O)[C@H]1[C@H](C)O	.	.	.	1.3	.	.
COc1cc(CCC(C)=O)ccc1OC(=O)c1c(-c2c(F)cccc2Cl)noc1C	.	.	.	0.5	.	.
Nc1[nH]c(C(=O)c2ccccc2)c(-c2ccc(Cl)c(F)c2)c1C(=O)c1c[nH]c2ccccc12	.	.	.	0.2	.	.
N/C(=N\OC(=O)c1ccccc1Br)c1ccc([N+](=O)[O-])cc1	-24.3	0.4	5.1	0.6	-0.1	-2.5
Cc1ccsc1C(=O)Nc1cc(C(C)(C)C)nn1-c1ccccc1	-2.8	21.9	0.5	.	13.6*	-7.1
Cc1cc(C(=O)COC(=O)c2ccc3c(c2)OCO3)c(C)n1CC1CCCO1 (stereo not given)	5.0	-4.6	-1.0	-1.7	1.6	-2.5
N#Cc1ccc(COc2cccc3cccnc23)cc1	-10.9	-10.1	1.7	0.5	13.7*	-13.4
Nc1nc2c(ncn2[C@@H]2O[C@H](C(=O)NCCCc3ccccc3)[C@@H](O)[C@H]2O)c(=O)[nH]1	.	.	.	-0.3	.	.
O=C(CSc1ccc2c(c1)OCCO2)Nc1ccc(Br)cn1	7.4	-19.4	-1.3	-1.6	10.9*	-1.9
CC1(C)OC(=O)C2=C(C[C@@H](CCc3ccccc3)O[C@H]2C2CCCC2)O1	.	.	.	-1.2	.	0.4
Cc1ccc(S(=O)(=O)N2CCCCC2c2cccnc2)c(C)c1C (stereo not given)	2.5	-40.8	-0.5	0.4	12.9*	-1.7
SMILES	OPRM1-OPRD1 inv	HTR5A inv ag	OPRM1-OPRD1 ag	MsrA inhibitor	HTR5A ag	bovine MsrA act
COC(=O)C1=C(C)N(Cc2cccc(C(F)(F)F)c2)C(=NCc2ccccc2C(F)(F)F)NC1c1cccc(C(F)(F)F)c1 (stereo not given)	.	.	.	-2.1	.	.
CCS(=O)(=O)c1nc(S(=O)(=O)c2ccc(C)cc2)c(N2CCOCC2)s1	-2.6	17.5	0.5	1.7	11.2*	-12.8
O=C(Nc1ccc(N2CCN(C(=O)c3cccs3)CC2)cc1)c1cccc(F)c1	-13.9	-12.8	1.7	-1.0	4.3	-10.1
Nc1ccccc1O	-49.5	-3.7	9.3	.	0.9	9.4*
CCCCSc1ccc(NC(=O)c2cccnc2)cc1	-2.3	-11.7	0.4	-0.5	11.9*	0.6
O=C1c2cc(Cl)ccc2-c2c(O)cc(Cl)cc21	-5.4	-9.8	1.1	0.3	2.5	-4.5
O=C(N[C@H](Cc1ccccc1)C(=O)NCc1ccco1)[C@H]1O[C@@H](n2ccc(=O)[nH]c2=O)[C@H](O)[C@@H]1O	.	.	.	0.2	.	.
CC(C)C(=O)c1ccc(O)c(O)c1	15.0	0.2	-2.9	1.5	5.4	-5.8
Cc1nc2ccccc2n1S(=O)(=O)c1ccc(S(=O)(=O)N2CCCCCC2)cc1	8.3	-37.4	-1.7	1.3	14.3*	-11.9
Cc1ccc(NC(=O)/C(=C\c2ccc3c(c2)OCO3)NC(=O)c2ccco2)cc1	0.9	-6.3	-0.2	4.5*	0.1	-6.8
O=C1c2cccc3c([N+](=O)[O-])ccc(c23)C(=O)N1Cc1cccnc1	-9.1	10.0	1.8	7.9*	-3.5	-6.4
CC(C)C(=O)Nc1cccc(-c2nc3ncccc3o2)c1	12.5	-3.6	-2.5	1.7	0.9	-3.2
CC(C)Oc1ccc(C(=O)Nc2ccc(Cl)c(S(=O)(=O)Nc3ccc(Cl)cc3)c2)cc1	-68.0	0.6	13.4	0.9	12.4*	-2.0
COc1ccc(CNC(=O)c2c(N)[nH]c(C(=O)c3ccccc3)c2-c2ccc3ccccc3c2)cc1OC	.	.	.	0.3	.	.
COc1ccc(C(=O)Nc2ccccc2-c2nnn(CC(=O)Nc3ccc4c(c3)OCCO4)n2)cc1	14.6	-13.8	-2.7	0.4	5.4	8.5*
COc1cc(C=C2C(=O)C=CC2=O)ccc1O	.	.	.	1.6	.	-15.3
O=C(CSC(=S)N1CCOCC1)c1cc2ccccc2oc1=O	4.8	-35.9	-1.1	.	10.0*	-9.7
O=C(NCc1ccccc1)[C@@H]1CCCN1C(=O)[C@H]1CCCN1C(=O)c1cccc(F)c1	.	.	.	0.9	.	.
CCOC(=O)/C=C1/SCC(=O)N1CC(=O)NC12CC3CC(CC(C3)C1)C2	17.6	-41.0	-3.4	-0.8	10.0*	-0.6
Cc1ccc(OCC(=O)N(C)CC(=O)Nc2ccc(F)cc2)c([N+](=O)[O-])n1	-16.3	11.8	2.3	0.4	-4.3	-2.6

Compound activity from PubChem.
